Here are results for 15 molecules from PubChem BioAssay (NCI).

Common to all, as to experiment: NCI-60 one-dose screen, 48 h (100 = growth as untreated, 0 = no growth, -100 = all killed)
In test [1] the test system is HCT-15 colon. Particulars: 10 µM.
In test [2] the test system is HT29 colon. Particulars: 10 µM.
Test [3] concerns SNB-75 CNS. The settings on record: 10 µM.
In test [4] the test system is SNB-19 CNS. Particulars: 10 µM.
Test [5] concerns U251 CNS. Particulars: 10 µM.
For test [6], the system named is PC-3 prostate. The settings on record: 10 µM.
The subject of test [7] is SK-MEL-5 melanoma. The settings on record: 10 µM.
In test [8] the test system is UACC-62 melanoma. Particulars: 10 µM unless noted.
In test [9] the test system is LOX IMVI melanoma. The settings on record: 10 µM.
For test [10], the system named is SK-MEL-28 melanoma. Particulars: 10 µM.

The panel holds about 83,000 compounds, 20% with a hit somewhere; the sample as a whole holds those more often.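 Growth was measured after 48 h exposure to one concentration of compound in 96-well plates. Values under 10 count as active.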 Unmarked numbers belong to inactive results. Active and inactive are the calls of the source.

In the case of `Cc1cc(C(O)(c2ccc(Nc3ccccc3)cc2)c2ccc(Nc3ccc(S(=O)(=O)O)cc3)cc2)ccc1N` (stereo not given), the growth in test [1] is -54% (active); in [2], -78.4% (active); in test [3], 16.8%; in test [4], 19.7%; in test [5] it was -59.4% (active); in test [6], 12.1%. Moreover, the growth was -90.4% (active) in test [7], -22.7% (active) in test [8], -65.9% (active) in test [9] and -86.9% (active) in test [10].

As for `CCOC(=O)CCCC(=O)OCC`, the growth in test [1] is 104%; in test [2] it was 110%; in test [3] it was 87.8%; in [4], 106%; in [5] it was 99.9%; in [6] it was 100%. Moreover, the growth is 106% in [7], 102% in [8], 98.9% in test [9] and 109% in test [10].

Take `CN(c1ccccc1)c1ncnc2c1ncn2C`: the growth was 102% in test [1]; 102% in [2]; 92.8% in test [3]; 102% in test [4]; 98.9% in test [5]; 95.8% in test [6]. The growth was 102% in test [7], 96.8% in test [8], 98.5% in [9] and 112% in test [10].

Regarding `CC(C)=CC(=O)OC(=O)C=C(C)C`, the growth in test [1] is 102%; in [2], 111%; in test [3] it was 90.3%; in test [4] it was 104%; in test [5] it was 102%; in [6] it was 98.4%. The growth in test [7] was 98.8%; in test [8], 98.2%; in [9] it was 109%; in test [10], 102%.

Take `OCCN1CCOCC1`: the growth in test [1] was 96.3%; in test [2], 110%; in [3] it was 90.4%; in test [4], 102%; in [5], 108%; in [6] it was 109%. The growth in test [7] was 103%; in test [8], 103%; in [9], 105%; in test [10], 105%.

For the molecule `O=C1Cc2ccccc2C(=O)O1`, the growth in test [1] was 110%; in test [2], 109%; in test [3], 95.8%; in test [4], 103%; in test [5], 104%; in [6], 85.1%. Further, the growth was 105% in test [7], 106% in test [8], 102% in test [9] and 106% in test [10].

Turning to `S=C1CCCCCN1`, the growth in test [1] was 100%; in [2], 108%; in [3], 89.1%; in test [4], 99.1%; in [5] it was 111%; in test [6] it was 105%. For the same molecule, the growth in test [7] was 107%; in test [8], 100%; in [9] it was 101%; in test [10], 105%.

With `CC(=O)c1ccc2c(ccc3ccccc32)c1`, the growth is 68.4% in [1]; 95.6% in [2]; 105% in test [3]; 99.4% in test [4]; 92.1% in test [5]; 104% in test [6]. For the same molecule, the growth in test [7] was 96.8%; in test [8] it was 96.5%; in test [9], 107%; in test [10], 108%.

In the case of `O=[N+]([O-])c1ccccc1N=Nc1ccc(O)cc1O`, the growth in test [1] was 112%; in [2], 112%; in test [3], 91.5%; in [4] it was 111%; in test [5] it was 115%; in test [6] it was 97.2%. Further, the growth was 106% in test [7], 124% in [8], 99.8% in test [9] and 121% in test [10].

For `CC(C)(O)C#CC#CC(C)(C)O`, the growth is 97.7% in test [1]; 97.8% in test [2]; 94% in test [3]; 112% in test [4]; 98% in [5]; 99.3% in [6]. Besides, the growth was 99% in test [7], 111% in test [8], 97% in test [9] and 99.4% in [10].

Regarding `Cc1ccc(Cl)cc1NC(=O)N(C)CCO`, the growth in test [1] was 110%; in [2], 133%; in [3], 126%; in [4], 101%; in [5], 102%; in [6], 96%. For the same molecule, the growth in test [7] is 101%; in test [8] it was 109%; in test [9], 107%; in [10] it was 145%.

Regarding `O=C(/C=C/C(=O)c1ccccc1)c1ccccc1`, the growth in test [1] was 79.2%; in test [2], 100%; in [3] it was 104%; in test [4], 109%; in [5], 93.6%; in [6], 125%. Moreover, the growth is 105% in test [7], 93.4% in test [8], 92.1% in test [9] and 117% in test [10].

As for `NC(=S)N/N=C/c1ccc(N)cc1`, the growth in test [1] is 102%; in [2], 107%; in test [3] it was 96.1%; in test [4], 104%; in [5], 96.6%; in [6], 82.2%. The growth in test [7] is 99.8%; in test [8], 95.8%; in [9], 91.5%; in [10], 112%.

Regarding `CCCC(=O)c1cc(C)ccc1OC`, the growth in test [1] is 100%; in test [2] it was 107%; in test [3], 94.9%; in [4] it was 114%; in test [5], 115%; in [6], 91.3%. The growth in test [7] was 104%; in test [8] it was 95.5%; in [9], 109%; in test [10] it was 105%.

As for `COc1cc(C2c3cc4c(cc3C3OC(=O)C2C3CO)OCO4)cc(OC)c1OC` (stereo not given), the growth was 3.35% (active) in test [1]; -9.63% (active) in test [2]; 53.4% in test [3]; 46.6% in test [4]; 19.7% in [5]; 19.2% in test [6]. Further, the growth is -0.321% (active) in test [7], 29.7% in test [8], 7.4% (active) in test [9] and 49.4% in test [10].
